Source: PubChem BioAssay AID651704 (Broad Institute, 2012)
Several values for one entry are separate records, joined by “and”; a condition that tells them apart may be missing. Identical values can stand only once. Among all 350,000 compounds or so, about 1,600 (0.46%) were called active.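 The calls were made as follows: active = every replicate reaching a set inhibition limit, whatever the replicate mean (cut at about 25% in these data); inconclusive = mean inhibition reaches that limit but some replicates miss it; inactive = the rest.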 The sample as a whole holds a higher share of actives than the screen did.

Target: Protein AF-9 (Homo sapiens) (UniProt P42568)
Test: inhibitors of AF4 peptide binding to AF9, primary screen, biochemical, AlphaScreen, biotin-AF4 peptide, FLAG-AF9, single point (AID 651704);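 also: 0% = plate neutral control median and 100% = total signal loss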
Details: at 10 µM, hits give high values

Sequence of Protein AF-9 (Homo sapiens) (P42568 whole entry, looked up): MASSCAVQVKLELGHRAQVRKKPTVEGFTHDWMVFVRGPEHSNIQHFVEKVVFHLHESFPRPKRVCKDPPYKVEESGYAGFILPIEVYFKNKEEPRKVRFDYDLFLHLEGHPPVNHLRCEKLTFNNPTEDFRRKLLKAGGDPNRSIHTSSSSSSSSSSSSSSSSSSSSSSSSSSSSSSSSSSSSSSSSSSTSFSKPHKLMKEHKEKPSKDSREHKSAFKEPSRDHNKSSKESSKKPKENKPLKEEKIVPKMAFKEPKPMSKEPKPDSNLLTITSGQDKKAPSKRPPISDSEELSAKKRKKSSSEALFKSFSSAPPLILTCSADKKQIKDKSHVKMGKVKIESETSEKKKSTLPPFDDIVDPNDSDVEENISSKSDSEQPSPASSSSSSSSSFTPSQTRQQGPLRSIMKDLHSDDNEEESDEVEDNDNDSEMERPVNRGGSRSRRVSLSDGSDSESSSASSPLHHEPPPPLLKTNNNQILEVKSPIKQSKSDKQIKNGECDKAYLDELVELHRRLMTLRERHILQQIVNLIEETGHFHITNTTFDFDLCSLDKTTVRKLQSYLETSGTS

inhibition, active:
CCN(CC(=O)Nc1ccc(NC(C)=O)cc1)C(=O)C1CC(=O)N(c2ccc3c(c2)OCCO3)C1 (centres undefined) 28%
CCCNC(=O)N1CC2(CCN(Cc3ccc(F)cc3)CC2)c2c([nH]c3cc(OC)ccc23)[C@@H]1CO 29.6%
O=C(Nc1nnc(SCc2ccccc2Cl)s1)c1cccc([N+](=O)[O-])c1 48%
CCCCNC(=O)CN1C(=O)NC(Cc2ccccc2)(Cc2ccccc2)C1=O 51%
Nc1ccc(N=Nc2ccccc2Cl)c(N)n1 31.4%
COc1ccc(-c2ccc3[nH]c4c(c3c2)CCN2C[C@H]3[C@H](C)ON(C)[C@H]3C[C@@H]42)cc1 27.4%
Cc1ccccc1C(=O)Nc1ccc(N2CCCCCC2)cc1 27.9%
CSC(=S)N/N=C/c1c[nH]c2ccccc12 33.1%
CN(Cc1ccccc1F)c1cc2c(c3c1ccn3C)C1CCC2O1 (centres undefined) 28.6%
COc1ccc2c3c(n(C)c2c1)[C@@H](CO)N(C(=O)Nc1cccc(F)c1)CC31CCN(Cc2nccs2)CC1 28.6%
CCN(CC)CCOc1ccc2c(c1)C(=NNC(=O)c1ccccn1)c1cc(OCCN(CC)CC)ccc1-2 56.9%

inhibition, inactive:
O=C(Nc1c[nH]c(=O)[nH]c1=O)OCc1ccccc1 2.62%
COc1cccc(S(=O)(=O)Nc2ccc3c(c2)[C@H]2C[C@H](CC(=O)O)O[C@H](CO)[C@H]2O3)c1 -1.01%
CC(C)C#Cc1ccc([C@H]2[C@@H](CO)N3C(=O)CN(C(=O)Cc4ccccc4)C[C@H]23)cc1 -0.595%
COc1ccc2c3c(n(C)c2c1)[C@@H](CO)N(Cc1ccccc1F)CC31CCN(C(=O)C2CCOCC2)CC1 1.15%
COCCNC(=O)C[C@@H]1C[C@@H]2c3cc(NS(=O)(=O)c4ccccc4)ccc3O[C@@H]2[C@H](CO)O1 -1.39%
CC(O)c1ccc(OCCN(C)c2ccccn2)cc1 (centres undefined) -3.42%
CCCC#Cc1ccc([C@@H]2[C@@H](CO)N3C(=O)CN(C(=O)c4ccncc4)C[C@@H]23)cc1 -2.52%
COc1ccc2c3c(n(C)c2c1)[C@H](CO)N(C(C)=O)CC31CN(C(=O)c2cnccn2)C1 -3.28%
C[C@@H]1CCCCO[C@H](CN(C)S(=O)(=O)c2cn(C)cn2)[C@@H](C)CN([C@@H](C)CO)C(=O)c2cc(NC(=O)CCC(F)(F)F)ccc2O1 -0.444%
O=C(Cc1c[nH]c2ccccc12)N/N=C/c1cccc(F)c1 2.76%
O=C(c1ccccc1)c1ccc(C(=O)N2CCN(c3ccccc3)CC2)cc1 -1.66%
N#C[C@@H]1[C@H](c2ccccc2C2=CCCCC2)[C@@H](CO)N1S(=O)(=O)c1cccc(F)c1 -2.55%
O=C(O)C[C@@H]1CC[C@H](NC(=O)CCN2CCCCC2)[C@H](CO)O1 -0.492%
C/C=C/c1ccccc1[C@@H]1[C@@H](C#N)N(C(=O)Cc2ccccn2)[C@H]1CO 0.68%
Cc1ccc(Nc2nc(Cl)c(C=O)s2)cc1 -4.45%
COc1ccc(C(=O)C2CCCN(Cc3cccn3-c3ccccn3)C2)c(C)c1 (centres undefined) 11.3%
O=C(C[C@H]1CC[C@H]2[C@@H](COC[C@H](O)CN2C(=O)c2ccncc2)O1)NCc1cc(F)cc(F)c1 -16%
CCN(CC(=O)Nc1ccc(NC(C)=O)cc1)C(=O)C1CC(=O)N(Cc2ccc(C)cc2)C1 (centres undefined) 9.28%
O=C(C[C@@H]1CC[C@H](NC(=O)c2ccncc2)[C@@H](CO)O1)Nc1ccc(-c2ccccc2)cc1 -2.25%
Cc1ccccc1S(=O)(=O)N1CC(=O)N2[C@H](CO)[C@@H](c3ccc(C#Cc4ccccc4)cc3)[C@H]2C1 -0.846%
COc1ccc(/C=C/C(=O)OCC(=O)NCc2cccs2)cc1OC 2.43%
Cc1ccc2c(c1)C1CN(C)CCC1N2S(=O)(=O)c1cccc(F)c1 (centres undefined) 4.04%
C#CCOCCOCCOCCNc1nc(N2CCN(C(=O)[C@H](CO)n3cc([C@@H](N)C(C)C)nn3)CC2)nc(N2CCN(C(=O)[C@H](CCC(=O)O)n3cc([C@@H](N)[C@H](C)CC)nn3)CC2)n1 0.229%
O=C(c1ccccn1)N1CC2(C1)[C@H](c1ccccc1)[C@H](CO)N2C(=O)C1CCCC1 -1.83%
O=C(Nc1ccccc1)N1CC(=O)N2[C@@H](CO)[C@H](c3ccc(C#CC4CCCC4)cc3)[C@@H]2C1 7.61%
COC(=O)[C@H]1[C@H]2C[C@H]3c4[nH]c5ccccc5c4CCN3C[C@@H]2CC[C@@H]1O 10.9% and 1.82%
COCC#Cc1ccc([C@@H]2[C@H]3CN(C(=O)C4CCOCC4)CC(=O)N3[C@H]2CO)cc1 -0.325%
CO[C@@H]1CN(C)C(=O)c2ccc(NC(=O)NC(C)C)cc2OC[C@@H](C)N(C)C[C@H]1C -3.29%
CO[C@@H]1CN(C)C(=O)c2ccc(NC(=O)C3CCCC3)cc2OC[C@H](C)NC[C@@H]1C -0.502%
CC(=O)c1cccc(-c2cnc3c(NC=O)cc(-c4cccc(C(=O)N(C)C)c4)cn23)c1 -1.2%
COc1ccc(C(=O)COC(=O)c2ccc([N+](=O)[O-])s2)cc1OC -0.958%
C[C@@H]1CN([C@@H](C)CO)C(=O)c2cc(N(C)C)ccc2O[C@@H](C)CCCCO[C@H]1CN(C)Cc1ccncc1 -1.22%
COc1ccccc1NC(=O)Nc1nc(CC(=O)Nc2ccccc2F)cs1 0.499%
O=C(C[C@@H]1C=C[C@H](NC(=O)Nc2ccccc2F)[C@@H](CO)O1)NCc1ccccc1 -2.34%
COc1ccccc1NC(=O)N1CCCCN2[C@H](CO)[C@H](c3ccc(C#CC4CC4)cc3)[C@@H]2C1 6.56%
O=C(C[C@@H]1CC[C@H]2[C@@H](COC[C@H](O)CN2S(=O)(=O)c2ccccc2)O1)NCCN1CCCC1 -0.246%
CCCNC(=O)C[C@H]1C[C@H]2c3cc(NC(=O)NC4CCCCC4)ccc3O[C@H]2[C@H](CO)O1 5.96%
CN1CCN(C(=O)C[C@H]2C[C@@H]3c4cc(NC(=O)Nc5ccc(C(F)(F)F)cc5)ccc4O[C@@H]3[C@H](CO)O2)CC1 6.81%
